Screening data deposited in PubChem BioAssay by National Center for Advancing Translational Sciences (NCATS).
DRD3 agonist – activates the human D3 dopamine receptor; P35462; D3R DiscoveRx beta-arrestin cells, luminescence, 90 min; max activation, %; 0.58% of 410,000 active; in the data active = max activation above about 30%
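Cells at 1500/well, incubated overnight, then treated with pinned compounds (dopamine as control) for 90 min at 37 degrees C. DiscoveRx reagent added for 30 - 60 minutes at room temperature; luminescence read.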
DRD3 antagonist – antagonists of human D3 dopamine receptor; 2.5% of 360,000 active; P35462; max response, negative = inhibition, %; D3R cells, DiscoveRx beta-arrestin luminescence, antagonist mode; hits give low values; AID 652054; in the data active = max response below about -50%; inconclusive = no clear call, values can overlap the other calls
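Cells plated overnight at 1500 cells/well, then exposed to library compounds with dopamine controls for 90 minutes at 37 degrees C. DiscoveRx reagent added for 30–60 minutes at room temperature; luminescence read, quantitative HTS format.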
Integrin act MD – activates integrin-mediated alleviation for muscular dystrophy | alpha7betagal myoblasts, beta-gal FDG fluorescence, 48 h | Potency, µM (titrated, usually from 38.3 µM), most hits filed as activators | 0.064% of 350,000 active; also: nearly all actives have a fitted effect of over 60% in size
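Alpha7betagal+/- myoblasts (passage 13) were plated 16-24 hr, then exposed to compounds (1:260 dilution of DMSO stock) for 48 hours at 37C. After MPER lysis, β-galactosidase reporter activity was read as FDG fluorescence (ex 480/em 540) after 30 minutes.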
IDH1 R132H inh – inhibitors of human mutant IDH1 R132H; IDH1-R132H enzyme, NADPH consumption, diaphorase/resazurin fluorescence; O75874; Potency, µM (doses to about 76.6 µM), usual class: inhibitors; 0.093% of 390,000 active; also: nearly all actives have a fitted effect of over 65% in size
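IDH1-R132H (0.5 ug/mL dispensed) in pH 7.5 Tris buffer was preincubated 30 min with compound, then given a substrate mix of 0.016 mM NADPH and 2 mM alpha-KG for 80 min at room temperature; remaining NADPH was read by diaphorase/resazurin fluorescence.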
B2AR arrestin – beta2AR (human) beta-arrestin recruitment activity. beta-arrestin recruitment to beta2AR, cell-based reporter. Potency, µM (titrated, usually from 46.1 µM), most hits filed as activators. AID 492947. P07550. 0.02% of 330,000 active; also: nearly all actives have a fitted effect of over 65% in size
Target sequence (P07550 whole entry, looked up): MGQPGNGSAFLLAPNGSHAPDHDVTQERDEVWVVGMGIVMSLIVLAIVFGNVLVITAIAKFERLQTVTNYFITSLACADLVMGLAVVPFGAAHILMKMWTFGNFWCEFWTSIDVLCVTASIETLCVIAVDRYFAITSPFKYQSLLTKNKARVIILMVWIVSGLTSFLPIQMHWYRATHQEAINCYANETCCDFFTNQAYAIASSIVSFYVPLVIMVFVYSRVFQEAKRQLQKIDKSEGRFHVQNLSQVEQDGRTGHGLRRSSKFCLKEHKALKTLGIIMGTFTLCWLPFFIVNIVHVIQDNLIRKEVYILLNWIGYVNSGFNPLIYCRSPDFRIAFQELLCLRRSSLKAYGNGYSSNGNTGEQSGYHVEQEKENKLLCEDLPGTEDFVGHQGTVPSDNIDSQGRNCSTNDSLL
Hits are given with their value; i = inactive; ? = inconclusive; nt = no result shown. The list is not random: actives were taken first. Their share in the collection is about 2.9%. Unless noted, calls follow the shape of the dose curve; as a rule, active = well fitted curve in the direction sought with a large enough effect; inconclusive = small, poorly fitted or top-dose-only effect, or another doubt; inactive = no such curve, though single readings can be large; an effect the other way counts as inactive or inconclusive.

SMILES	DRD3 agonist	DRD3 antagonist	Integrin act MD	IDH1 R132H inh	B2AR arrestin
CCc1nc2c(OCCn3cccc3)cccn2c1N(C=O)Cc1ccccc1	45	i	nt	nt	nt
CCCn1c(=O)c2ccccc2n2c(SCCOc3ccccc3F)nnc12	i	i	i	i	i
O=C(Oc1cccc2cccnc12)c1ccco1	i	?	i	i	i
CC(C)(C)NCC(O)c1ccc(O)c(CO)n1 (configuration not stated)	i	nt	nt	nt	nt
COc1ccc(C2=NN(C(=O)COC(=O)c3ccc(S(C)(=O)=O)c([N+](=O)[O-])c3)C(c3ccco3)C2)cc1 (configuration not stated)	i	-56	i	i	i
CC(O)CNCCCOc1cccc(C(F)(F)F)c1 (configuration not stated)	i	-71	i	i	i
Cc1ccc(N2C(=O)CSC23C(=O)N(CC(=O)NC2CCCCC2)c2ccccc23)cc1 (configuration not stated)	i	nt	nt	i	nt
O=C(NCc1ccccc1)C(CCc1ccccc1)n1c(=O)c(-c2cc3ccccc3[nH]2)nc2ccccc21 (configuration not stated)	i	i	nt	nt	nt
Cc1ccc2c(c1)C(=O)C(=O)N2Cc1ccc(F)cc1	i	?	i	i	i
Cc1ccc2c(c1)C(=O)C(=O)N2Cc1ccc(Cl)cc1	i	-63.6	i	i	i
N#Cc1ccccc1OCC(=O)N1N=C(c2cccs2)CC1c1ccco1 (configuration not stated)	i	i	i	i	i
COc1cc(C2c3cc4c(cc3C3OC(=O)C2C3CO)OCO4)cc(OC)c1OC (configuration not stated)	i	i	i	i	nt
CCC(=O)OCOc1ccc(/C=C2/CCC(CN(C)C)C2=O)cc1 (configuration not stated)	i	-87.3	i	i	nt
Cc1cc(Br)ccc1OCCCCNC(C)(C)C	i	-66	i	i	i
CC(=O)Nc1ccc(S(=O)(=O)NCc2csc(C)n2)cc1	i	i	i	i	i
CCc1ccccc1NC(=O)N1CCOc2ccccc21	i	nt	nt	i	nt
Cn1cnc([N+](=O)[O-])c1S(=O)(=O)Oc1cccc2ccccc12	i	-97	i	i	nt
Cc1nc(C(=O)Nc2cc(F)cc(Cl)c2)sc1C1(C)CC(c2ccccc2)=NO1 (configuration not stated)	41	i	i	i	nt
COc1ccc([N+](=O)[O-])cc1NC(=S)NC(NC(=O)C(c1ccccc1)c1ccccc1)C(Cl)(Cl)Cl (configuration not stated)	i	-79.9	i	i	i
CCOC(=O)Cn1c(=O)n(CC2CCCO2)c2nc(-c3cccc(C)c3)nc(C(N)=O)c21 (configuration not stated)	i	nt	nt	i	nt
O=C(Oc1c(Cl)cc(Cl)c2cccnc12)c1cccc([N+](=O)[O-])c1	i	-94.4	i	i	i
COC1=CC(=O)c2nc(Cl)ccc2C1=O	i	-75	nt	nt	nt
CC(=O)NC(=S)Nc1ccc([N+](=O)[O-])cc1C	i	i	i	i	i
CC(=O)c1ccc(OC2(C)CCN(Cc3ccc(C)cc3)C2)cc1 (configuration not stated)	i	-102	nt	nt	nt
CCOC(=O)c1sc(=S)[nH]c1C	i	-52.3	i	i	nt
SMILES	DRD3 agonist	DRD3 antagonist	Integrin act MD	IDH1 R132H inh	B2AR arrestin
COc1cccc(NC(=O)Nc2nc(-c3ccc(OC)c(OC)c3)cs2)c1	49	i	i	i	i
COc1cc(OC)c(N(C)C(=O)CSc2c3c(nc4ccc(Cl)cc24)CCCC3)cc1Cl	i	nt	nt	i	nt
CC(C)C[C@H]1CN([C@@H](Cc2ccccc2)CN2CCC[C@@H]2CN2C(=O)C(=O)NC[C@@H]2Cc2ccccc2)C(=O)C(=O)N1CCc1ccccc1	i	-65	nt	nt	nt
Cc1ccc(Cl)c(NC(=O)COC(=O)c2ccccc2C(=O)c2ccc(Cl)c([N+](=O)[O-])c2)c1Cl	i	-71.1	i	i	i
COc1ccc(OC)c(S(=O)(=O)N2CC=C(c3c(C)n(CC(=O)N4CCCC4)c4ccccc34)CC2)c1	i	nt	nt	i	nt
COc1ccc(C(=O)CCS(=O)(=O)c2ccc(C)cc2)cc1OC	i	i	i	i	i
CCCCn1c(SCc2ccccc2C)nc2ccsc2c1=O	i	nt	nt	i	nt
